# Results: ChEMBL document CHEMBL3988442, “University of Dundee, Small-Polar-MMV Screening Library” (2021)
# Out of some 48,000 compounds screened, about 13,000 (27%) showed an effect of 50% or more. The list shows a part of the results.
# Tested on: Wolbachia pipientis
# Test: Anti-Wolbachia Cell-Based Screen
# Type: functional
# Set-up: scale not given: in the data most compounds retested in dose-response had high values
# Conditions: 5 µM
row,SMILES,Percent Effect [%]
1,CNC(=O)CN1CC[C@H]2CN(C(=O)c3ccccc3C)C[C@H]2C1.O=C(O)C(F)(F)F,117.7
2,Cn1ccnc1CN1CCN2C[C@H](Oc3ccccc3)C[C@H]2C1.O=C(O)C(F)(F)F.O=C(O)C(F)(F)F,-6.794
3,CCN(C(=O)NCc1ncc(C)c(OC)c1C)C(C)c1cccnc1 (configuration not stated),-16.66
4,O=c1[nH][nH]cc1-c1ccnc(NCCc2cccnc2)n1,116.1
5,CC(C(=O)N(Cc1ccc(C#N)cc1)CC(F)(F)F)S(C)(=O)=O (configuration not stated),-0.5778
6,Cn1ccnc1CN1CCN(Cc2ccncc2)[C@@H]2CS(=O)(=O)C[C@@H]21,120.1
7,CC(=O)NCc1cc(-c2cccs2)n(C2CCCC2)n1,97.9
8,CCCSc1ncccc1C(=O)NCc1ccc(S(N)(=O)=O)cc1,120.7
9,CCc1[nH]n(C)c(=N)c1-c1ccc2c(c1)OCO2,-3.293
10,CCS(=O)(=O)N1CCC2(CC1)CN(Cc1ccccn1)C(=O)CO2.O=C(O)C(F)(F)F,-5.616
11,Cn1c(CCNC(=O)C2CCCN(C3CCOCC3)C2)n[nH]c1=O (configuration not stated),-0.6939
12,O=C(C1CC1)N1CC[C@H]2[C@@H]1CCC(=O)N2c1ccccc1,23.82
13,O=C1NCCCC[C@@H]1Nc1ccc(-c2nc(C3CC3)no2)cn1,-3.27
14,O=C1CO[C@H]2CN(S(=O)(=O)c3ccccc3)C[C@H]2N1c1ccccc1,-3.468
15,COCc1nn(CC2CC2)c2c1CN(Cc1cccs1)CC2.O=C(O)C(F)(F)F,-6.214
16,CN(C)C(=O)N1C[C@H](Oc2ccccn2)[C@H]2OCCC[C@H]21.O=C(O)C(F)(F)F,-8.316
17,Cc1cc(CNC(=O)c2ccc(C(C)N3CCCCC3)o2)[nH]n1 (configuration not stated),-3.545
18,Cc1nc(CNC(=O)NC2CCN(c3ncccn3)CC2)cs1,78.89
19,CN(C)C[C@H]1OC[C@@H]2CN(C(=O)NCc3cccc(F)c3)CC[C@@H]21.O=C(O)C(F)(F)F,-10.24
20,O=C(NC[C@]1(O)CN(Cc2ccccc2F)C[C@H]1O)c1cscn1,81.64
21,O=C(O)C(F)(F)F.O=C(O)C(F)(F)F.O=C1[C@@H]2CCN(C3CCOCC3)C[C@@H]2OCCN1Cc1cccnc1,1.497
22,O=C(Cc1ccccn1)N1C[C@@H]2CC[C@H](C1)N(Cc1ccccc1)C2=O,-26.39
23,CC(=O)c1c(F)cccc1N1CCC(NS(=O)(=O)c2ccccc2)CC1,-17.75
24,CC(C)N(C)C(=O)CN1CCCC(c2ccc(C(=O)O)cc2)C1 (configuration not stated),0.2821
25,Cc1ccc(C(=O)O)cc1-c1cccc(C(C)N(C)C)c1 (configuration not stated),-7.98
26,CCc1ccc(S(=O)(=O)Nc2c(C)cccc2C(=O)O)s1,-3.804
27,CC(C)CN1CC2(CCN(C(=O)C(O)c3ccccc3Cl)CC2)CC1=O (configuration not stated),-2.667
